Records with an inconclusive call do not appear. Activity calls are given as the source filed them. Unless noted, the call rests on the fitted dose curve; in most records, active means well fitted curve in the direction sought with a large enough effect in the repeat runs; inconclusive means weak or mixed curves; inactive means no such curve, though single readings can be large; an effect the other way counts as inactive or inconclusive.
How the values were obtained:
[1] = qHTS assay to identify small molecule agonists of the TGF-beta/Smad signaling pathway - cell viability counter screen (AID 1346829); further: top concentration of the series differs between compounds; nearly all actives have a fitted effect of over 45% in size
Method in brief: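 SBE-bla HEK 293T cells plated overnight, compound exposure 5 hr at 37 C. Viability read in the same wells by CellTiter-Glo luminescence after 30 min at room temperature, following the beta-lactamase read.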

[2] = qHTS assay to identify small molecule agonists of the TGF-beta/Smad signaling pathway (AID 1346859; active means well fitted activation curve with a large enough effect in the signal ratio in the repeat runs, not every such curve was filed as active; the % refers to the signal ratio; further: series mostly up to about 77 µM)
Method in brief: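 Reporter line: HEK 293T with stably integrated SBE-controlled beta-lactamase. Compound exposure lasts 5 hr at 37 C and 5% CO2; substrate loading follows for 2 hr at room temperature, with emission read at 460 and 530 nm.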

[3] = biological target: Thyrotropin-releasing hormone receptor (Homo sapiens) (UniProt P34981); test: qHTS assay to identify small molecule antagonists of the thyrotropin-releasing hormone receptor (TRHR) signaling pathway (AID 1346877; active means well fitted inhibition curve with a large enough effect in the repeat runs, not every such curve was filed as active; further: series mostly up to about 51 µM)
Method in brief: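 Overnight-plated (18 h, 37 °C) HEK293 cells expressing TRHR were dye-loaded 2 h, treated with compound, then stimulated with TRH at 1 nM final. Fluorescence intensity was captured every second for 3 min.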

[4] = biological target: Thyrotropin-releasing hormone receptor (Homo sapiens) (UniProt P34981); test: qHTS assay to identify small molecule agonists of the thyrotropin-releasing hormone receptor (TRHR) signaling pathway (AID 1346891; calls by dose curve; further: potency means the concentration at half of the fitted maximal effect;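 on activation: HEK293 cells expressing TRHR with calcium dye readout; series mostly up to about 58 µM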)
Method in brief: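 Cells: TRHR-Hek293, seeded and incubated 18 h. Dye loading: 2 h at 37 °C. Compound added from DMSO stock by pin tool. Read-out: kinetic calcium fluorescence over 3 min.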

[5] = Human pregnane X receptor (PXR) small molecule agonists, qHTS cell viability counter screen (AID 1346977); further: nearly all actives have a fitted effect of over 50% in size
Method in brief: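 Cytotoxicity counter screen run in the same wells as the PXR luciferase assay, using PXR-Luc HepG2 cells in charcoal-stripped serum medium. Viability: CellTiter-Fluor fluorescence after 24hr compound treatment.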

[6] = Caspase-3/7 induction in HepG2 cells by small molecules, qHTS assay (AID 1346978); further: nearly all actives have a fitted effect of over 15% in size
Method in brief: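 Wild-type HepG2 cells, 2,000/well, settled 5 hr at 37 C and 5% CO2, then compound-treated for 17 hr; caspase-3/7 activity read by luminescent Caspase-Glo 3/7 after 30 min at room temperature.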

[7] = Caspase-3/7 induction in CHO-K1 cells by small molecules, qHTS cell viability counter screen (AID 1346979); further: nearly all actives have a fitted effect of over 35% in size
Method in brief: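 Cytotoxicity counter screen run in parallel with the caspase-3/7 assay: CHO-K1 cells, 16hr compound treatment at 37C, then CellTiter-Fluor for 1hr before fluorescence reading.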

[8] = Caspase-3/7 induction in CHO-K1 cells by small molecules, qHTS assay (AID 1346980); further: nearly all actives have a fitted effect of over 15% in size
Method in brief: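 Wild-type CHO-K1 cells exposed to compounds for 17hr at 37 C, 5% CO2. Caspase-3/7 activity then measured by Caspase-Glo 3/7 luminescence after 30min at room temperature.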

[9] = Caspase-3/7 induction in HepG2 cells by small molecules, qHTS cell viability counter screen (AID 1346981); further: series mostly up to about 92 µM; nearly all actives have a fitted effect of over 30% in size
Method in brief: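 Treatment of HepG2 cells with DMSO-delivered compounds ran 16 hr at 37 C following a 5-hr pre-incubation of 2,000 cells/well. CellTiter-Fluor fluorescence, read after 1 hr, served as the viability measure in a qHTS format.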

[10] = biological target: Nuclear receptor subfamily 1 group I member 2 (Homo sapiens) (UniProt O75469); test: Human pregnane X receptor (PXR) small molecule agonists, qHTS assay (AID 1346982); further: nearly all actives have a fitted effect of over 35% in size; further: potency means the concentration at half of the fitted maximal effect
Method in brief: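 Stable HepG2 line reporting PXR-mediated CYP3A4 expression via luciferase. Treatment: 24 hr with compounds in DMSO at 37 C. Detection: ONE-Glo luminescence.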

[11] = biological target: Cytochrome P450 2D6 (Homo sapiens) (UniProt P10635); test: Cytochrome P450 Family 2 Subfamily D Member 6 (CYP2D6) small molecule antagonists: luciferase reporter qHTS assay (AID 1671196); further: nearly all actives have a fitted effect of over 50% in size; further: potency means the concentration at half of the fitted maximal effect; on activity change, negative = inhibition: series mostly up to about 120 µM
Method in brief: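 Chemicals tested for interference with CYP2D6 activity; proluciferin substrate, NADPH regeneration, 1 h at room temperature, luminescent detection.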

[12] = biological target: Cytochrome P450 2C19 (Homo sapiens) (UniProt P33261); test: Cytochrome P450 Family 2 Subfamily C Member 19 (CYP2C19) small molecule antagonists: luciferase reporter qHTS assay (AID 1671197); further: nearly all actives have a fitted effect of over 65% in size; further: potency means the concentration at half of the fitted maximal effect; on activity change, negative = inhibition: series mostly up to about 120 µM
Method in brief: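 P450-Glo CYP2C19 system: enzyme-substrate mix with compound 10 min at room temperature, then NADPH regeneration solution, 1 h at 37C. Proluciferin-to-luciferin conversion detected by luminescence after 20 min with detection reagent; ketoconazole as positive control.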

[13] = biological target: Cytochrome P450 1A2 (Homo sapiens) (UniProt P05177); test: Cytochrome P450 Family 1 Subfamily A Member 2 (CYP1A2) small molecule antagonists: luciferase reporter qHTS assay (AID 1671199); further: nearly all actives have a fitted effect of over 50% in size; further: potency means the concentration at half of the fitted maximal effect; on activity change, negative = inhibition: series mostly up to about 120 µM
Method in brief: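 Read-out is luminescence from luciferin detection reagent (20 min) proportional to CYP1A2 activity; compounds in DMSO preincubated 10 min with enzyme and proluciferin substrate, then NADPH regeneration solution, 1 h, room temperature.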

[14] = biological target: Voltage-gated inwardly rectifying potassium channel KCNH2 (Homo sapiens) (UniProt Q12809); test: Human Ether-a-go-go-Related Gene (hERG) channel small molecule antagonists: fluorescence cell-based qHTS assay (AID 1671200);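 further: hERG-expressing U2OS cells given a thallium stimulus after FluxOR II dye loading; series mostly up to about 77 µM; nearly all actives have a fitted effect of over 50% in size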
Method in brief: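 Fluorescence at 540 nm emission (480 nm excitation) was recorded kinetically for 2 min at 1-second intervals once the thallium-containing stimulus reached cells previously loaded with FluxOR II dye.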

[15] = biological target: Cytochrome P450 3A4 (Homo sapiens) (UniProt P08684); test: Cytochrome P450 Family 3 Subfamily A Member 4 (CYP3A4) small molecule antagonists: luciferase reporter qHTS assay (AID 1671201); further: nearly all actives have a fitted effect of over 50% in size; further: potency means the concentration at half of the fitted maximal effect; on activity change, negative = inhibition: series mostly up to about 120 µM
Method in brief: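 qHTS, 1536-well. CYP3A4 + proluciferin substrate, cpd 10 min RT → NADPH regen 1 h RT → detection reagent 20 min → luminescence (RLU). Ketoconazole positive control.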

[16] = biological target: Nuclear receptor subfamily 1 group I member 2 (Homo sapiens) (UniProt O75469); test: CYP3A4 induction through human pregnane X receptor (PXR) by small molecules, qHTS assay (AID 1346984); further: nearly all actives have a fitted effect of over 40% in size
Method in brief: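 After 24 h at 37C with compound, DPX-2 cells (HepG2, co-transfected PXR response element and CYP3A4 promoter-luciferase) got 3uM final P450-Glo Luciferin-IPA for 3 h; One-Glo luminescence followed.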

[17] = biological target: Nuclear receptor subfamily 1 group I member 2 (Homo sapiens) (UniProt O75469); test: Human pregnane X receptor (PXR) activation by small molecules, qHTS assay (AID 1346985); further: nearly all actives have a fitted effect of over 40% in size
Method in brief: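 DPX-2 cells (HepG2 co-transfected with a PXR response element and a CYP3A4-promoter luciferase construct) were seeded at 2,000 per well, rested 5 hr at 37C, then exposed to DMSO-dissolved compounds for 24 hr. Activation was read as luciferase luminescence.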

[18] = biological target: Cytochrome P450 2C9 (Homo sapiens) (UniProt P11712); test: Cytochrome P450 Family 2 Subfamily C Member 9 (CYP2C9) small molecule antagonists: luciferase reporter qHTS assay (AID 1671198); further: nearly all actives have a fitted effect of over 50% in size; further: potency means the concentration at half of the fitted maximal effect; on activity change, negative = inhibition: series mostly up to about 120 µM
Method in brief: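 P450-Glo proluciferin substrate with CYP2C9 enzyme; 10 min RT preincubation, then NADPH regeneration 1 h at 37C; luciferin detection reagent 20 min RT, luminescence in relative luminescence units.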
On the % scale 0 is the no-effect control and ±100 the full control effect.

Voltage-gated inwardly rectifying potassium channel KCNH2 (Homo sapiens), sequence (Q12809 whole entry, looked up): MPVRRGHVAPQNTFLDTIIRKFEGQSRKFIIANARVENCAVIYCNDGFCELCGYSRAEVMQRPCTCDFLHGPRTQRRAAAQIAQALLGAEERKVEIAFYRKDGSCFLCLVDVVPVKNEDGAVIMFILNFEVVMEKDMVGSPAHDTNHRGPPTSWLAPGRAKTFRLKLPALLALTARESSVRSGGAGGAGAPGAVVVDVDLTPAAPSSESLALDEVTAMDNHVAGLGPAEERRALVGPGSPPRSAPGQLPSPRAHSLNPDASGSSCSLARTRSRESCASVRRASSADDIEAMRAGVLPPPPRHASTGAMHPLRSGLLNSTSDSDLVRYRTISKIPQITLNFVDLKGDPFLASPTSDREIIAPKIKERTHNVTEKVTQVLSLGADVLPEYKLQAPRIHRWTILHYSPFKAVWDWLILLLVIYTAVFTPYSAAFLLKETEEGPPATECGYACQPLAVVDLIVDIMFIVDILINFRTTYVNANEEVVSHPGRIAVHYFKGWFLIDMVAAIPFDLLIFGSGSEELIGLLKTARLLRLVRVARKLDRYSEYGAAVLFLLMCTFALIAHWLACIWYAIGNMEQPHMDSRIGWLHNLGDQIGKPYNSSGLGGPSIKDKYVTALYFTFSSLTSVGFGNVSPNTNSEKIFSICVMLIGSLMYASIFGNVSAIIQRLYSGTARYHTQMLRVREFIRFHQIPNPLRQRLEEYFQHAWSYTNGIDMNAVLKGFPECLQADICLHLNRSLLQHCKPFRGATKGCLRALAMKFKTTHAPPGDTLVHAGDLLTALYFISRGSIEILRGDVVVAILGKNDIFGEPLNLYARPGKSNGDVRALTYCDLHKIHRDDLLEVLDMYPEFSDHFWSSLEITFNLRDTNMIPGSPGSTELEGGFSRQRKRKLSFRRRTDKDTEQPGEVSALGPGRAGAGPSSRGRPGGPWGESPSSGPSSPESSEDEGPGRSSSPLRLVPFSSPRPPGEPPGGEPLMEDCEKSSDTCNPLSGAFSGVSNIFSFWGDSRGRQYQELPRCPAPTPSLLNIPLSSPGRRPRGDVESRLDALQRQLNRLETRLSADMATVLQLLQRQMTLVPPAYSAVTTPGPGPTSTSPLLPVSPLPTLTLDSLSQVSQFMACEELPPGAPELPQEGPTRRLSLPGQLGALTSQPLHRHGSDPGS
Cytochrome P450 2D6 (Homo sapiens), sequence (P10635 whole entry, looked up): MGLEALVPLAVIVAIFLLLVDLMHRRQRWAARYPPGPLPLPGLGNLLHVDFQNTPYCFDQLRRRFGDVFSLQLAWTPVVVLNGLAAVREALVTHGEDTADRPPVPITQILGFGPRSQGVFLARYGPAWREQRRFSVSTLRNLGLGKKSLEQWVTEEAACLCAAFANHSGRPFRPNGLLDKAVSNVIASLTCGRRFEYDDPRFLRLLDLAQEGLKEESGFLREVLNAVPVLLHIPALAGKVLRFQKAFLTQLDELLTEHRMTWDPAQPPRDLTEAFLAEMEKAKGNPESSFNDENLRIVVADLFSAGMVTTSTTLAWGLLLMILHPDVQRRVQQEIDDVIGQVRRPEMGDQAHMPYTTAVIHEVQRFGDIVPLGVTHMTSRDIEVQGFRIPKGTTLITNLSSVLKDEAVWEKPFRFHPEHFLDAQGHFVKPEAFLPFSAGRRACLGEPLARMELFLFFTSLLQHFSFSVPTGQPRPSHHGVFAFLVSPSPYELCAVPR
Cytochrome P450 2C19 (Homo sapiens), sequence (P33261 whole entry, looked up): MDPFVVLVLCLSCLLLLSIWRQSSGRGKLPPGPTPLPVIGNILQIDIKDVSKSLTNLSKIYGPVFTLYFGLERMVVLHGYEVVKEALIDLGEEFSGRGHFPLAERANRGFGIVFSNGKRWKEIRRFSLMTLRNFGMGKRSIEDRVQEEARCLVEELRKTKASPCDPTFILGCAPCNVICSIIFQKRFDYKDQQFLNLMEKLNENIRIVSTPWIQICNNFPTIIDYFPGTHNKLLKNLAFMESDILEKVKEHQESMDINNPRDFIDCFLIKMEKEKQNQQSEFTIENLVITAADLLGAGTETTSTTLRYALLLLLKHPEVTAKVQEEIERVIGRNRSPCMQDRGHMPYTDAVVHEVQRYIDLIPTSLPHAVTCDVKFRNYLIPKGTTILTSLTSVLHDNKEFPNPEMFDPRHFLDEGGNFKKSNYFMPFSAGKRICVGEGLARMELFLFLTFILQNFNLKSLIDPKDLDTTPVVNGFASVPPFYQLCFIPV
Cytochrome P450 1A2 (Homo sapiens), sequence (P05177 whole entry, looked up): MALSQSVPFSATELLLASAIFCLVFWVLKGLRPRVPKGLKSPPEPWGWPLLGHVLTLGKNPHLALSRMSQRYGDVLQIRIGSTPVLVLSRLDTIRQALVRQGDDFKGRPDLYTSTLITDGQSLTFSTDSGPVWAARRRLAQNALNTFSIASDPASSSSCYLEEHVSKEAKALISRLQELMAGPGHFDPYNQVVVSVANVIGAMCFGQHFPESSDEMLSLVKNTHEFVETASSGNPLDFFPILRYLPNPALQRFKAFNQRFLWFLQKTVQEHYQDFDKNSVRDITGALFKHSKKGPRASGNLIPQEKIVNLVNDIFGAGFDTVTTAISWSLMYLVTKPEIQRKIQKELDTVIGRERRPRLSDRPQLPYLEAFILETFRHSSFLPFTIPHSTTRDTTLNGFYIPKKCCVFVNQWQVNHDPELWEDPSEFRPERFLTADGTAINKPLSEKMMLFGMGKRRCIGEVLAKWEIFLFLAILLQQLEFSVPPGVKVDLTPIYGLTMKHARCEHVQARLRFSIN
Nuclear receptor subfamily 1 group I member 2 (Homo sapiens), sequence (O75469 whole entry, looked up): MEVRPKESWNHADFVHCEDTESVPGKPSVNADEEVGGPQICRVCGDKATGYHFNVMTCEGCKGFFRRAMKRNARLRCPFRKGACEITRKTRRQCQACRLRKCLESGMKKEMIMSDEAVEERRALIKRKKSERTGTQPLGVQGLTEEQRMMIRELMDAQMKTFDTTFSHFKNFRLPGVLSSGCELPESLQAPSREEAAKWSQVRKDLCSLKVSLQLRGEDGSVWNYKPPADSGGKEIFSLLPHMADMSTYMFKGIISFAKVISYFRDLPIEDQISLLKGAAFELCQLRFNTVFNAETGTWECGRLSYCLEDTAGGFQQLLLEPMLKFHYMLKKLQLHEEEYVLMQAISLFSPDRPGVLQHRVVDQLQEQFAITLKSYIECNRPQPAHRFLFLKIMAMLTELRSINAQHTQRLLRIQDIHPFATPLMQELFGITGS
Cytochrome P450 2C9 (Homo sapiens), sequence (P11712 whole entry, looked up): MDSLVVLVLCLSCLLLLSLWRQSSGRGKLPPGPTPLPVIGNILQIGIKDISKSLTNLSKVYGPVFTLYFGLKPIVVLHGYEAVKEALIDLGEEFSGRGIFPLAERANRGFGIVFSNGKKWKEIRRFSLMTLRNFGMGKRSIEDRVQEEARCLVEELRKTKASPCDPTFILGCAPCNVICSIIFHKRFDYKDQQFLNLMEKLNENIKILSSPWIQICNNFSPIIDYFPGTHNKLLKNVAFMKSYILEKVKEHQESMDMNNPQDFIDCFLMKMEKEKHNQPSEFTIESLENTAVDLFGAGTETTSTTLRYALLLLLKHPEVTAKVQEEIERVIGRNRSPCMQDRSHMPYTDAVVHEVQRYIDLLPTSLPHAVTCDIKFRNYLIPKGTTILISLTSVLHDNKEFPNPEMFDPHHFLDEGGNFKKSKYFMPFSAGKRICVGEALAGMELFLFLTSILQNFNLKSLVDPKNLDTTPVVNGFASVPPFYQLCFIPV
Thyrotropin-releasing hormone receptor (Homo sapiens), sequence (P34981 whole entry, looked up): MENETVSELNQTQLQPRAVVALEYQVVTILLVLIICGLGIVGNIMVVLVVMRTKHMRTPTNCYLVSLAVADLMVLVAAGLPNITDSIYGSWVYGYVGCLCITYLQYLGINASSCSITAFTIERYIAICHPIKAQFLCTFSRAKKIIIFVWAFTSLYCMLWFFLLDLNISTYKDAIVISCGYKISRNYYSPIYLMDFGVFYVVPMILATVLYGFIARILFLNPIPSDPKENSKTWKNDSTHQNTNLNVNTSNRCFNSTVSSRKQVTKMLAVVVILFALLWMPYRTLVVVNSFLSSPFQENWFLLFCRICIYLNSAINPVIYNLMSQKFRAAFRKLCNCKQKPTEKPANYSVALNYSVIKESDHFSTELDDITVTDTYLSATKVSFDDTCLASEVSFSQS
Cytochrome P450 3A4 (Homo sapiens), sequence (P08684 whole entry, looked up): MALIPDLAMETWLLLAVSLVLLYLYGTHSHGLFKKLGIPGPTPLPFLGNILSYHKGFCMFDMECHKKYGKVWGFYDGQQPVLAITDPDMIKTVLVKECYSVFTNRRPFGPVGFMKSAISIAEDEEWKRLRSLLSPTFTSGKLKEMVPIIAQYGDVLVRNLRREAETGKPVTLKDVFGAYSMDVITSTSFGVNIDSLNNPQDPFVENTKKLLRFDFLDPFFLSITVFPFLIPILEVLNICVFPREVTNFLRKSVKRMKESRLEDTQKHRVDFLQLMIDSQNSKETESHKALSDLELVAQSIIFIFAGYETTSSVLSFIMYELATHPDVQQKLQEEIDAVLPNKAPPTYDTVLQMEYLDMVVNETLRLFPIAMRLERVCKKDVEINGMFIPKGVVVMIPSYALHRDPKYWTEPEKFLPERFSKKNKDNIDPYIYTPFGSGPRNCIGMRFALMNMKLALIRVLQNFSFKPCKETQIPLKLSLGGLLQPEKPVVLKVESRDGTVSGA

CC(C)(C)c1ccc(N)cc1
inactive: outcome [1] | outcome [2] | outcome [3] | Potency [4] | outcome [5] | outcome [6] | Potency [7] | outcome [8] | outcome [9] | Potency [11] | Potency [12] | Potency [13] | Potency [14]
active: Potency [10] 68.6 µM | Potency [15] 28.3 µM

CN(C)CCCN(C)C
inactive: activity change, negative = cytotoxicity [1] 0.619% [at 6.97 µM] | activation [2] -1.23% [at 6.97 µM] | activity, negative = inhibition [3] -3.47% [at 4.65 µM] | activation [4] -0.372% [at 5.23 µM] | activity change, negative = cytotoxicity [5] 11.9% [at 8.39 µM] | caspase activation [6] 0.348% [at 8.39 µM] | activity change, negative = cytotoxicity [7] 2.18% [at 8.39 µM] | caspase-3/7 activation [8] 1.46% [at 8.39 µM] | activity change, negative = cytotoxicity [9] 6.58% [at 8.39 µM] | activation [10] 5.88% [at 8.39 µM] | activity change, negative = inhibition [11] -7.64% [at 10.5 µM] | activity change, negative = inhibition [12] -19.3% [at 10.5 µM] | activity change, negative = inhibition [14] 0.578% [at 6.97 µM] | activity change, negative = inhibition [15] 12.7% [at 10.5 µM]
active: Potency [13] 1.95 µM

N[C@H]1C(O)O[C@H](CO)[C@@H](O)[C@@H]1O (stereo partly specified)
inactive: outcome [1] | outcome [2] | outcome [3] | Potency [4] | outcome [5] | outcome [6] | Potency [7] | outcome [8] | outcome [9] | Potency [10] | outcome [16] | outcome [17] | Potency [12] | Potency [18] | Potency [13] | Potency [14] | Potency [15]
active: Potency [11] 30.9 µM

CC(C)=CCC/C(C)=C\C#N
inactive: outcome [1] | outcome [2] | outcome [3] | Potency [4] | outcome [5] | outcome [6] | Potency [7] | outcome [8] | outcome [9] | Potency [10] | Potency [11] | Potency [18] | Potency [14] | Potency [15]
active: Potency [12] 39.9 µM

C=CC(=O)OCC[N+](C)(C)C
inactive: outcome [1] | outcome [2] | outcome [3] | outcome [5] | outcome [6] | Potency [7] | outcome [8] | outcome [9] | Potency [10] | Potency [11] | Potency [12] | Potency [18] | Potency [13] | Potency [14] | Potency [15]
active: Potency [4] 1.56 µM

CCCCCCCCCCCCCCBr
inactive: outcome [1] | outcome [2] | outcome [3] | Potency [4] | outcome [5] | outcome [6] | Potency [7] | outcome [8] | outcome [9] | Potency [10] | Potency [11] | Potency [12] | Potency [13] | Potency [14] | Potency [15]

N=C(N)N1CCc2ccccc2C1
inactive: activity change, negative = cytotoxicity [1] -4.14% [at 6.97 µM] | activation [2] -1.64% [at 6.97 µM] | activity, negative = inhibition [3] 4% [at 4.65 µM] | activation [4] 0.0364% [at 5.23 µM] | activity change, negative = cytotoxicity [5] 4.15% [at 8.39 µM] | caspase activation [6] -1.31% [at 8.39 µM] | activity change, negative = cytotoxicity [7] 6.67% [at 8.39 µM] | caspase-3/7 activation [8] -0.384% [at 8.39 µM] | activity change, negative = cytotoxicity [9] 3.77% [at 8.39 µM] | activation [10] -6.7% [at 8.39 µM] | outcome [16] | outcome [17] | activity change, negative = inhibition [11] -15.2% [at 10.5 µM] | activity change, negative = inhibition [12] 22.1% [at 10.5 µM] | activity change, negative = inhibition [13] 0.421% [at 10.5 µM] | activity change, negative = inhibition [14] -6.17% [at 6.97 µM]

CC(C)(C)C(=O)CCc1ccc(Cl)cc1
inactive: outcome [1] | outcome [2] | outcome [3] | Potency [4] | outcome [5] | outcome [6] | Potency [7] | outcome [8] | outcome [9] | Potency [10] | Potency [11] | Potency [14] | Potency [15]
active: Potency [12] 7.1 µM | Potency [13] 22.4 µM

CC(C)(C)OC(=O)c1ccccc1C(=O)O
inactive: outcome [1] | outcome [2] | outcome [3] | Potency [4] | outcome [5] | outcome [6] | Potency [7] | outcome [8] | outcome [9] | Potency [10] | Potency [11] | Potency [12] | Potency [13] | Potency [14] | Potency [15]

OCCC(F)(F)C(F)(F)C(F)(F)C(F)(F)C(F)(F)C(F)(F)F
active: Potency [13] 31.7 µM
inactive: outcome [1] | outcome [2] | outcome [3] | Potency [4] | outcome [5] | outcome [6] | Potency [7] | outcome [8] | outcome [9] | Potency [10] | Potency [11] | Potency [12] | Potency [18] | Potency [14] | Potency [15]

CNCCc1ccccn1
inactive: outcome [1] | outcome [2] | outcome [3] | Potency [4] | outcome [5] | outcome [6] | Potency [7] | outcome [8] | outcome [9] | Potency [10] | outcome [16] | outcome [17] | Potency [11] | Potency [12] | Potency [18] | Potency [13] | Potency [14] | Potency [15]

Cc1cc(N)no1
inactive: outcome [1] | outcome [2] | outcome [3] | Potency [4] | outcome [5] | outcome [6] | Potency [7] | outcome [8] | outcome [9] | Potency [10] | Potency [12] | Potency [18] | Potency [14] | Potency [15]
active: Potency [11] 65.6 µM

C=CCON/C(CCC)=C1\C(=O)CC(C)(C)C(C(=O)OC)=C1O
inactive: outcome [1] | outcome [2] | outcome [3] | Potency [4] | outcome [5] | outcome [6] | Potency [7] | outcome [8] | outcome [9] | Potency [10] | Potency [11] | Potency [14]
active: Potency [12] 78.7 µM | Potency [18] 35.2 µM | Potency [15] 35.2 µM

CC(=O)c1ccc(O)c(C(N)=O)c1
inactive: outcome [1] | outcome [2] | outcome [3] | Potency [4] | outcome [5] | outcome [6] | Potency [7] | outcome [8] | outcome [9] | Potency [10] | Potency [11] | Potency [12] | Potency [18] | Potency [13] | Potency [14] | Potency [15]

c1coc(Cn2cccc2)c1
inactive: outcome [1] | outcome [2] | outcome [3] | Potency [4] | outcome [5] | outcome [6] | Potency [7] | outcome [8] | outcome [9] | Potency [10] | Potency [11] | Potency [12] | Potency [18] | Potency [13] | Potency [14] | Potency [15]

Cc1ccc2ccccc2n1
inactive: outcome [1] | outcome [2] | outcome [3] | Potency [4] | outcome [5] | outcome [6] | Potency [7] | outcome [8] | outcome [9] | Potency [10] | Potency [11] | Potency [12] | Potency [18] | Potency [14] | Potency [15]

Source: PubChem BioAssay (Tox21)
